CYP2C9 activ: increases human cytochrome P450 2C9 activity; P11712; recombinant CYP2C9, luciferin-H conversion, luminescence; hits give high values; factor 1 = untreated enzyme, 0 = blocked; activation factor at 5 µM; 96,000 tested, 1.4% active;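 active means activation factor of 2 or more for CYP2C9 at a 5 µM dose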;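 further: 0 = sulfaphenazole-blocked wells and 1 = vehicle-only wells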
Target sequence (P11712 whole entry, looked up): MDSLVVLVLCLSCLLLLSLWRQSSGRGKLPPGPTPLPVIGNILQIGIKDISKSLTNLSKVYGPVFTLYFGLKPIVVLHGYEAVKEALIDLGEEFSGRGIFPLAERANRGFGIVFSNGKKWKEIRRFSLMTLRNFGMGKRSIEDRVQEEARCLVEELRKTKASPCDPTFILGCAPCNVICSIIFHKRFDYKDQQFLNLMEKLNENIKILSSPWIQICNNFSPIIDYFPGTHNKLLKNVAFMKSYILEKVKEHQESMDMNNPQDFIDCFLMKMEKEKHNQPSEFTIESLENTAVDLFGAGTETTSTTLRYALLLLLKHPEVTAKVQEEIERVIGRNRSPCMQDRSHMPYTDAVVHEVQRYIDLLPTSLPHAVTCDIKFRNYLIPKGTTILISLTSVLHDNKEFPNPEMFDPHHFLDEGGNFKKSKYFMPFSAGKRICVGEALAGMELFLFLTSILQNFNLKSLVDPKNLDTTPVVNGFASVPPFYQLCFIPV
CYP2C19 inh: human CYP2C19 inhibition; P33261; CYP2C19 Supersomes, luciferin-H EGE luminescence, 30 min; inhibition, % at 5 µM; 96,000 tested, 21% active;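 active means CYP2C19 inhibition above a set limit at 5 µM in the primary screen, cut at about 50% in these data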;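 further: plate controls were negative control wells for no effect and 2.5 mM tranylcypromine positive control for full effect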
CYP2C19 activ: cytochrome P450 2C19 (human) activation; AID 1025; 96,000 tested, under 10 active; P33261; activation factor at 5 µM; recombinant CYP2C19, luciferin-H EGE luminescence; hits give high values; 0 = fully inhibited enzyme, 1 = untreated enzyme;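 active means activation factor of at least 2 at 5 µM in the primary screen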;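 further: 0 = wells with 2.5 mM tranylcypromine and 1 = vehicle-only wells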
PostGolgi yeast: growth inhibition of a yeast mutant, post-Golgi transport screen. post-Golgi transport phenotypic cell assay. inhibition, % at 10 µM. 98,000 tested, 0.9% active;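 further: yeast cells grown in 1536-well plates; yeast grown about 18 h at 30C before absorbance read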
CYP2C9 inhib: human CYP2C9 inhibition. CYP2C9 Supersomes, luciferin-H conversion, luminescence. 96,000 tested, 20% active. P11712. inhibition, % at 5 µM;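 active means blocking of liver enzyme CYP2C9 beyond about 50% at 5 µM, limit read from the data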
PostGolgi ctrl: inhibits growth of the yeast control strain. 98,000 tested, 5% active. efflux-deficient yeast background strain, growth absorbance A615, 16 h. inhibition, % at 10 µM
Numbers without * were called inactive; . = not tested or not shown. Only some compounds are listed: those with a hit (about 32% of all), similar ones and a draw of the others. Unless noted, no stated cut-off is given here; in the data, active means inhibition above about 30%; inactive means the rest.

SMILES | CYP2C9 activ | CYP2C19 inh | CYP2C19 activ | PostGolgi yeast | CYP2C9 inhib | PostGolgi ctrl
COc1ccccc1C(=O)NC(CCSC)C(=O)OCC(=O)NC(=O)NCc1ccco1 (stereo not given) | 0 | 18.0 | 0.8 | -4.0 | 96.9* | 19.2
COc1cccc(C(=O)N2CCN(CCCc3ccccc3)CC2)c1OC | 0.9 | 8.0 | 0.9 | -6.7 | 10.1 | 4.4
Cc1ccccc1NC(=O)OCc1cccnc1Sc1ccc(Cl)cc1 | 1.2 | -14.0 | 1.1 | 0.9 | -19.2 | -1.6
Cc1cc(S(=O)(=O)N2CCOCC2)ccc1F | 1.1 | 8.5 | 0.9 | 0.2 | -7.7 | 7.7
O=C(CN1CCN(C2CCCCC2)CC1)c1ccc2cc[nH]c2c1 | 0.9 | 7.4 | 0.9 | -1.3 | 14.5 | 5.2
Cc1ccccc1-n1c(C)nnc1SCC(=O)N1CC(=O)Nc2ccccc21 | 1.1 | 70.2* | 0.3 | 5.8 | -14.7 | 17.3
CCN(CC)S(=O)(=O)c1ccc(NC(=O)c2ccc(NS(C)(=O)=O)cc2)cc1 | 1.4 | -2.3 | 1 | 1.4 | -42.2 | 10.1
C=CCn1c(SCc2ccc([N+](=O)[O-])cc2)nnc1C(C)NC(=O)c1ccccc1 (stereo not given) | 1.1 | 5.1 | 0.9 | 13.4 | -8.5 | -2.9
CCOCCCNC(=O)c1ccc(NC(C)=O)cc1 | 1 | -8.0 | 1.1 | 4.2 | -2.6 | 6.0
CCOC(=O)N1CCN(C(=O)c2cn(C)c(=O)c3c2c2ccccc2n3C)CC1 | 1 | -9.9 | 1.1 | 0.2 | 2.1 | 11.8
CCCCN(Cc1ccccc1)C(=O)C1CCN(S(=O)(=O)c2c(C)noc2C)CC1 | 1 | 4.1 | 1 | 20.6 | 1.1 | -4.0
COC(=O)CCSCC(=O)Nc1nnc(C)s1 | 1.1 | -18.5 | 1.2 | 19.9 | -14.1 | -4.2
Cn1c(=O)[nH]c(=O)c2c1nc(N(CCO)Cc1ccccc1)n2CCCc1ccccc1 | 0.3 | 15.8 | 0.8 | 5.1 | 65.0* | 14.1
COC(=O)c1ccccc1N(Cc1ccccc1)S(C)(=O)=O | 0.7 | 78.3* | 0.2 | -3.7 | 29.3 | -2.7
CC(C)(C)C(=O)N=C1SC2CS(=O)(=O)CC2N1c1ccc2c(c1)OCO2 (stereo not given) | 0.4 | 56.7* | 0.4 | -10.4 | 63.2* | 0.7
CCCC(=O)Nc1ccc(Cl)c(NC(=O)CC)c1 | 1 | -3.3 | 1 | 5.4 | 3.9 | 22.9
COc1ccccc1NC(=O)C1=C(C)NC(SCC(=O)c2ccccc2)=C(C#N)C1c1ccco1 (stereo not given) | 0.2 | 54.8* | 0.5 | -14.3 | 78.4* | 4.9
Cc1ccc(C)c(CN2C(=O)C3CCCN3c3ccc(S(=O)(=O)N4CCOCC4)cc32)c1 (stereo not given) | . | . | . | 13.1 | . | 1.4
CCCc1cc(=O)n2c(nc3ccccc32)[nH]1 | 0.6 | -2.4 | 1 | 12.6 | 37.0 | 10.7
Cc1ccccc1NS(=O)(=O)c1cc(C(N)=O)ccc1C | 0.8 | 96.9* | 0 | 6.9 | 18.9 | -1.1
COc1ccccc1C(=O)NCc1ccc2c(c1)OCO2 | 0.5 | 95.1* | 0 | -2.8 | 52.3* | -4.7
O=C1C2C(C(=O)N1CCc1ccccc1)C1C=CC2C12CC2 (stereo not given) | 0.7 | 92.0* | 0.1 | 0.8 | 29.3 | 14.1
Cc1ccc(S(=O)(=O)Nc2ccccc2C(N)=O)cc1 | 2.1* | 23.3 | 0.8 | -4.5 | -109.4 | 3.4
CCOc1nc2c(c(=O)n(C)c(=O)n2C)n1Cc1ccccc1Cl | 0.9 | 25.7 | 0.7 | 6.4 | 12.6 | 17.1
CN1CCc2c(c3ccccc3n2C)C1 | 1 | 0.1 | 1 | 13.8 | -4.7 | 9.2
SMILES | CYP2C9 activ | CYP2C19 inh | CYP2C19 activ | PostGolgi yeast | CYP2C9 inhib | PostGolgi ctrl
COc1cccc(-c2[nH]nc3c2C(c2ccsc2)C(C#N)=C(N)O3)c1 (stereo not given) | 1.1 | 20.6 | 0.8 | 0.3 | -5.5 | 4.1
CN(C)C(CNC(=O)Nc1cccc(Cl)c1)c1cccnc1 (stereo not given) | 0.6 | 51.1* | 0.5 | -5.9 | 38.6 | -4.3
CC(C)OCCCNC(=O)c1cc2c(s1)CS(=O)(=O)C2 | 1.1 | 6.7 | 0.9 | -1.4 | -11.4 | -2.8
Cc1nnc(SCC(=O)Nc2nccs2)[nH]c1=O | 1.1 | 4.4 | 1 | 0.6 | -12.0 | -1.6
O=S(=O)(Nc1ccc2c(c1)OCCO2)c1cccc2cccnc12 | 1.7 | 39.5 | 0.6 | -2.6 | -72.3 | 3.5
CCOCCSc1nnc2nc(C)cc(C)n12 | 1.2 | -5.9 | 1.1 | 1.9 | -15.9 | -3.1
CCc1ccc(NC(=O)Cn2c(=O)n(CCCC(=O)NCc3ccco3)c(=O)c3ccccc32)cc1 | 0.7 | 9.8 | 0.9 | -0.8 | 28.3 | -7.3
CCOc1ccc(CCNC(=O)c2cc3sc(Cl)cc3n2C)cc1OCC | 1 | 14.3 | 0.9 | -3.4 | 2.5 | 0.0
CN(CC(=O)Nc1ccc2c(c1)OCCO2)S(=O)(=O)c1cccc2cccnc12 | 0.1 | 78.4* | 0.2 | 4.5 | 93.7* | -6.7
CCCc1cc(C(=O)Nc2nccs2)cs1 | 0.5 | 40.4 | 0.6 | 7.2 | 52.5* | 2.9
CC(C)CCn1c(SCCc2ccccc2)nc2c1c(=O)[nH]c(=O)n2C | 0.1 | 50.4* | 0.5 | -7.3 | 92.8* | 35.1*
Cc1ccc(-c2nc(CSCC(=O)NCCN3CCN(Cc4ccccc4)CC3)c(C)o2)cc1 | 0.8 | 18.3 | 0.8 | 1.9 | 16.1 | 37.8*
Cc1nn(C)c(C)c1NC(=O)c1ccc(S(=O)(=O)N(C)C)cc1 | 1 | -0.9 | 1 | 1.8 | 0.9 | -0.9
Cc1noc(C)c1COc1ccc(C(=O)NCc2ccccn2)cc1 | 1.2 | -13.2 | 1.1 | 7.4 | -16.4 | 7.4
Nc1c(NCc2ccccc2F)c(=O)[nH]c(=O)n1Cc1ccccc1 | 0.3 | 63.0* | 0.4 | 7.4 | 74.8* | 8.5
O=C(O)COc1ccccc1C1C2C(=O)N(c3ccc(F)cc3)C(=O)C2ON1c1ccccc1 (stereo not given) | 0.5 | 38.4 | 0.6 | 6.5 | 54.4* | 5.1
O=S(=O)(Nc1nc2ccccc2[nH]1)c1ccc2ccccc2c1 | 0.6 | 74.4* | 0.3 | -10.8 | 44.0 | 11.5
Cc1n[nH]c(C)c1S(=O)(=O)N1CCC(C(=O)N2CCn3c2nc2ccccc23)CC1 | 0.6 | 66.0* | 0.3 | -8.9 | 42.5 | 5.9
C=CCN(Cc1cc(OC)ccc1OC)S(=O)(=O)N(C)C | 0.4 | 96.3* | 0 | 0.3 | 63.7* | 29.3

Source: PubChem (several laboratories)
